Here are results for 8 compounds from PubChem BioAssay (NCI).

About 83,000 compounds went through this panel and 20% of them were active in at least one assay; those are over-represented in the sample as a whole.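 Method: cells in 96-well plates; compound added at one concentration; 48 h incubation; percent growth measured; values under 10 scored active.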 Unmarked numbers belong to inactive results. Active and inactive are the calls of the source.

What all share (assay): NCI-60 one-dose screen, 48 h (100 = growth as untreated, 0 = no growth, -100 = all killed)
Test [1] concerns HCT-15 colon. The settings on record: 10 µM unless noted.
For test [2], the system named is HT29 colon. The settings on record: 10 µM unless noted.
The test system of test [3] is SNB-75 CNS. The settings on record: 10 µM unless noted.
In test [4] the test system is SNB-19 CNS. The following applies: 10 µM unless noted.
The test system of test [5] is U251 CNS. The settings on record: 10 µM unless noted.
In test [6] the test system is PC-3 prostate. The settings on record: 10 µM unless noted.
Test [7] concerns SK-MEL-5 melanoma. The settings on record: 10 µM unless noted.
In test [8] the test system is UACC-62 melanoma. The following applies: 10 µM unless noted.
Test [9] concerns LOX IMVI melanoma. The settings on record: 10 µM unless noted.
Test [10] has as its system SK-MEL-28 melanoma. The settings on record: 10 µM unless noted.
Test [11] concerns EKVX NSCLC. The settings on record: 10 µM unless noted.
The test system of test [12] is SN12C renal. The settings on record: 10 µM unless noted.
The test system of test [13] is UO-31 renal. The settings on record: 10 µM unless noted.
In test [14] the test system is ACHN renal. The settings on record: 10 µM unless noted.
Test [15] deals with CAKI-1 renal. The settings on record: 10 µM.
The subject of test [16] is CCRF-CEM leukemia. The following applies: 10 µM unless noted.
Test [17] concerns MOLT-4 leukemia. The settings on record: 10 µM unless noted.
Test [18] concerns TK-10 renal. The settings on record: 10 µM unless noted.
Test [19] deals with A498 renal. The settings on record: 10 µM unless noted.

Turning to `CN1CCN(c2nc(-c3cnc4ccccc4n3)cc3ccccc23)CC1`, the growth in test [1] was 7.27% (active); in test [2], 21.3%; in test [3] it was 72.7%; in [4] it was 81.1%; in test [5] it was 68%; in test [6] it was 70.8%. Also, the growth was 66.4% in [7]; -7.14% (active) in test [8]; 20% in [9]; 30.9% in test [10]; 84.9% in test [11]; 72.6% in test [12]. Further, the growth in test [13] was 63.2%; in [14], 84%; in [15], 64.1%; in test [16], 55.6%; in [17] it was 54.9%.
For `Cc1ccc(-c2cc3nc(C(Cl)Cl)nc(-c4ccccc4)n3n2)cc1`, the growth is 75.6% in test [1]; 74.9% in test [2]; 99.3% in test [3]; 74.1% in test [4]; 66.8% in test [5]; 79.3% in test [6]. Also, the growth in test [7] is 92.2%; in [8], 91.9%; in test [9], 109%; in test [10], 101%; in test [11] it was 99.6%; in [12] it was 107%. Also, the growth was 91.8% in test [13]; 108% in test [18]; 47.5% in [14]; 72.7% in [15]; 101% in test [16]; 97% in test [17].
Take `COc1ccc2c(C3=C(c4c[nH]c5ccccc45)C(=O)N(O)C3=O)coc2c1`: the growth is 92.2% in [1]; 95.4% in test [2]; 105% in test [3]; 95.1% in test [4]; 98% in test [5]; 81.2% in test [6]. The growth in [7] is 94.5%; in test [8], 80.4%; in test [9], 52.2%; in test [10], 110%; in [11], 77%; in [12], 101%. In addition, the growth is 58.2% in [13]; 94.2% in test [14]; 90.2% in test [15]; 85% in test [19]; 26.9% in [16].
`CCOC(=O)c1c(Nc2ccccc2)nn2c(-c3ccc(Br)cc3)ccnc12`: the growth in test [1] was 66.4%; in test [2], 76.7%; in test [3] it was 65.2%; in test [4], 56.8%; in test [5], 66.3%; in test [6] it was 80.9%. Besides, the growth in test [7] was 81.2%; in test [8] it was 79.3%; in test [9], 56.4%; in test [10], 78.3%; in test [11], 81.5%; in test [12], 68.3%. For the same compound, the growth in [13] was 65.1%; in [18], 90.6%; in test [14], 34%; in test [15], 57.6%; in [16], 85.8%; in test [17] it was 87.6%.
Consider `O=C1Nc2cc(OC(F)(F)F)ccc2Oc2ccc(-c3ccnc(N4CC[C@H](O)C4)c3)cc21`, for which the growth in test [1] is -30.6% (active); in test [2], -58.7% (active); in test [3] it was -6% (active); in test [4], 35.9%; in test [5], 4.76% (active); in test [6] it was 15%. The growth in [7] was -58.4% (active); in test [8] it was 28.8%; in test [9], 3.23% (active); in test [10], 24.6%; in test [11], 45.9%; in test [12] it was 7.37% (active). For the same compound, the growth is 24% in test [13]; 25.1% in test [14]; 23.9% in [15]; 12.6% in test [16]; 11.3% in test [17].
As to `O=c1cc(-c2ccccc2)nc2sc(-c3c[nH]c4ccc(F)cc34)nn12`, the growth is 67.8% in test [1]; 73.2% in test [2]; -37.9% (active) in [3]; 77.5% in test [4]; 57.9% in [5]; 64.9% in [6]. Moreover, the growth in test [7] was 69.8%; in test [8], 68.1%; in test [9], 72%; in test [10], 67.7%; in [11] it was 52%; in [12] it was 56.6%. Moreover, the growth is 20.3% in test [13], 30% in [14], 60.5% in test [15] and 88.4% in [16].
Turning to `Clc1ccc(-c2csc(Nc3cccc(Nc4csc(-c5ccc(Cl)cc5)n4)c3)n2)cc1`, the growth in [1] is 56.5%; in test [2] it was 88.1%; in [3] it was 96.8%; in [4], 85.5%; in [5], 85.4%; in test [6], 74.1%. In addition, the growth in [7] was 96.2%; in test [8], 76%; in test [9] it was 63.8%; in test [10] it was 92.7%; in test [11], 61.8%; in [12] it was 63.1%. Further, the growth in [13] is 51.5%; in test [14], 54.3%; in test [15] it was 51.9%; in [19], 67.8%; in test [16], 94.1%; in [17], 60.7%.
On to `N#C/C(=C\c1ccc(N2CCCCC2)cc1)C(=O)Nc1sc2c(c1C#N)CCC2`, for which the growth in test [1] was 95%; in test [2] it was 98.8%; in [3] it was 86.8%; in test [4] it was 99.2%; in test [5], 96.8%; in [6] it was 91.5%. Moreover, the growth was 98.7% in [7]; 90.2% in test [8]; 89.8% in [9]; 95.2% in test [10]; 98.4% in test [11]; 88.9% in [12]. Further, the growth in test [13] is 91.2%; in [18], 108%; in test [14], 72.5%; in test [15] it was 84.8%; in [16], -4.06% (active); in test [17], 104%.
